Rows were chosen to be rich in hits. Some 3.4% of all compounds tested hit in one or more screens of this group.
MITF primary: MITF inhibitors, primary screen, biochemical, AlphaScreen, human | AlphaScreen MITF homodimerization, bead proximity signal | inhibition, % at 2.6 µM | 650,000 compounds, 0.91% hits; in the data active = inhibition above about 50%;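 also: 0% = vehicle wells with protein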
Target sequence (O75030 whole entry, looked up): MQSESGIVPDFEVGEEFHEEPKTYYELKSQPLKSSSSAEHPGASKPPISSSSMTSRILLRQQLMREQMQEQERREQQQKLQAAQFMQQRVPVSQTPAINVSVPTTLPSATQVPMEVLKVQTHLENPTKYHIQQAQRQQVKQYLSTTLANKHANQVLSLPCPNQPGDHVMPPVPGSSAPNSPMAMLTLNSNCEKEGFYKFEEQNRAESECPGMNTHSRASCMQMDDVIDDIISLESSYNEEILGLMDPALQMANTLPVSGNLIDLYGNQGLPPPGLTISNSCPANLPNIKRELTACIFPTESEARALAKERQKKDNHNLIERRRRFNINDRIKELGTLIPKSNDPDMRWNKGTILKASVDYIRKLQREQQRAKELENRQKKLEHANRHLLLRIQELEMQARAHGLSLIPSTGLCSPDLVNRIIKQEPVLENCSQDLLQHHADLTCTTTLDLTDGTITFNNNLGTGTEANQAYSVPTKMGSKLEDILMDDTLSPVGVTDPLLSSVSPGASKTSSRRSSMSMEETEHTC
GPR151 activ: activators of human GPR151, primary screen, cell-based, PathHunter beta-arrestin, luminescence. PathHunter beta-arrestin GPR151 cells. 650,000 compounds, 1% hits. G-protein coupled receptor 151 (Homo sapiens), Q8TDV0. AID 1508602, 2020. activation, % at 11.2 µM; in the data active = activation above about 4.9%;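 also: 0% = median of compound wells and 100% = cells with positive control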
FBW7 act: FBW7 E3 ligase activators, primary screen, biochemical, AlphaScreen, human | AID 1259310, 2017 | normalized activity (activation), % at 26.1 µM | AlphaScreen FBW7–phospho-cyclin E peptide binding, activator screen | 650,000 compounds, 0.13% hits; in the data active = normalized activity above about 1.9%;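 also: purified mutant Fbw7 with reduced substrate affinity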
TEAD-YAP inh: TEAD-YAP interaction inhibition, primary screen, TEAD-YAP interaction inhibitor project, luminescence, HEK-TIYL cells | TEAD-Gal4/YAP UAS-luciferase luminescence | inhibition, % at 9.12 µM | 640,000 compounds, 1.4% hits; in the data active = inhibition above about 32%;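 also: 0% = median of test compound wells and 100% = reference inhibitor wells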
MITF confirm: MITF inhibitors, retest of hits, confirmation, biochemical, AlphaScreen, triplicate. shares compounds with MITF primary. AlphaScreen MITF homodimerization, biotin/His-MITF beads. inhibition, % at 2.6 µM. 4,700 compounds, 16% hits. AID 1259372, 2018;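 active = inhibition above a cutoff derived from the DMSO control wells, cut at about 28% in these data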;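 also: 0% = MITF dimer wells with DMSO only; inhibitors lower the bead chemiluminescence by keeping MITF from dimerizing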
AlphaScreen intf2: AlphaScreen optical interference compounds, counter-screen for MITF inhibitor project, biochemical, triplicate | shares compounds with MITF primary | LysRS AlphaScreen counterscreen, signal interference | inhibition, % at 2.6 µM | 4,700 compounds, 7.6% hits;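 active = inhibition above a cutoff derived from the DMSO control wells, cut at about 30% in these data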
Active calls of the source: *; nt = no result shown.

SMILES	MITF primary	GPR151 activ	FBW7 act	TEAD-YAP inh	MITF confirm	AlphaScreen intf2
O=C(N/N=C/CCc1ccccc1)c1cccnc1	-11.6	0.3	0.0	-6.7	nt	nt
O=[N+]([O-])c1ccccc1CN1CCN(CC2CC3C=CC2C3)CC1 (stereo unspecified)	66.6*	-0.4	-0.2	6.4	-2.1	-1.4
COc1ccc(C(=O)N2CCN(Cc3cccc(Cl)c3)CC2)cc1OC	51.2*	-2.0	0.0	-3.0	5.2	12.3
Cc1ccc(C)n1C(CC(=O)O)c1cccc(Cl)c1 (stereo unspecified)	76.8*	-0.1	-0.3	2.7	15.5	7.0
O=C(CN1CCN(CC(=O)Nc2ccc(OCc3ccccc3)cc2)CC1)Nc1ccc(F)cc1	3.5	-0.9	0.0	18.8	nt	nt
O=C(c1cccnc1)N1CCN(Cc2cccc(Br)c2)CC1	65.1*	3.3	-0.2	1.3	4.5	15.0
COc1cccc(CN2CCN(C(=O)c3ccco3)CC2)c1	54.9*	-0.4	-0.2	6.1	-22.1	-0.5
C=CCc1cc(C)ccc1OCCCN1CCCC1	54.8*	-0.5	0.0	12.7	0.1	8.6
O=C(NCCNC(=O)c1sc(=S)n2c1[nH]c(=O)c1sccc12)c1sc(=S)n2c1[nH]c(=O)c1sccc12	-4.1	1.1	0.7	-2.5	nt	nt
COc1cccc(CN2CCN(C(=O)c3cccc(Cl)c3)CC2)c1	57.6*	-0.3	0.1	-0.1	11.4	15.0
COc1ccccc1Nc1cnn(C23CC4CC(CC(C4)C2)C3)c(=O)c1Cl	-4.7	0.8	-0.3	-6.2	nt	nt
Fc1ccc(CN2CCN(C3CCCCCC3)CC2)cc1	64.5*	1.7	-0.2	8.4	15.7	21.0
O=C(NCc1nnc2n1CCN(C/C=C/c1ccccc1)CC2)C1CC1	3.1	0.2	-0.1	3.0	nt	nt
C/C=C/c1ccc(OCCCCN2CCNCC2)c(OC)c1	58.6*	0.0	-0.5	-10.8	6.1	0.9
CC(C)CC(=O)NS(=O)(=O)c1ccc(NC(=O)c2ccc(Cl)cc2)cc1	14.1	1.5	0.0	0.6	nt	nt
CN(CCc1ccccn1)Cc1ccccc1F	79.4*	0.5	0.2	-1.0	1.6	19.2
Cc1ccc(CN2CCN(Cc3ccc4nsnc4c3)CC2CCO)o1 (stereo unspecified)	11.7	3.5	0.1	3.6	nt	nt
O=C(CSc1nnc(-c2ccccc2)o1)c1ccc2c(c1)OCCO2	-9.1	-0.8	-0.1	-6.3	nt	nt
COC(=O)c1cc(-c2c(C)nn(-c3ccccc3)c2C)n[nH]1	-13.4	-0.3	-0.2	-21.3	nt	nt
Cc1ccc(C(C)(C)C)c(OCCNCCN)c1	79.8*	-0.8	-0.2	-2.6	3.0	3.6
O=C(c1cccnc1)N1CCN(Cc2cccc(Cl)c2)CC1	64.9*	2.1	0.0	-3.0	-5.9	9.3
N#Cc1c(-c2ccc(Br)cc2)cc(C2CC2)nc1SCC(=O)c1ccccc1	66.4*	-0.4	-0.2	-3.7	-7.1	15.7
Cn1c(-c2cccc([N+](=O)[O-])c2)cnc1NCc1cccc(F)c1	52.4*	0.1	-0.1	-10.7	-7.6	-7.7
CN1CCN(C(CNC(=O)c2ccc(-c3ccccc3)cc2)c2ccsc2)CC1 (stereo unspecified)	55.4*	-0.1	-0.1	-8.4	0.7	-4.3
COc1ccc(C2C3=C(CC(C)(C)CC3=O)NC3=C2C(=O)CC(C)(C)C3)cc1O	-3.9	1.2	-0.1	2.3	nt	nt
SMILES	MITF primary	GPR151 activ	FBW7 act	TEAD-YAP inh	MITF confirm	AlphaScreen intf2
CCN1CCN(CCNC(=O)CCCN2C(=S)NC(C)(C)CC2C)CC1 (stereo unspecified)	71.2*	1.4	-0.1	7.7	4.8	6.3
CCC(=O)Nc1ccc(C(=O)Nc2ccccc2C#N)cc1	50.9*	-1.2	0.1	-8.8	-9.7	-6.1
CC1Cc2ccccc2N1C(=O)CSc1nnc(-c2ccccc2)n1C (stereo unspecified)	-15.3	-1.2	0.2	1.4	nt	nt
Cn1c(=O)n(C)c2c([N+](=O)[O-])c(N)c([N+](=O)[O-])cc21	7.2	-0.5	0.1	-9.6	nt	nt
COc1ccc(OC)c(CN2CCN(Cc3cc(OC)c(OC)cc3[N+](=O)[O-])CC2)c1	72.0*	0.3	-0.2	3.8	11.1	18.3
O=C(c1cccc(Cl)c1)N1CCN(Cc2c[nH]c3ccccc23)CC1	41.9	-0.6	0.4	10.0	nt	nt
COc1ccc(NC(=O)C2C3C=CC4(O3)C2C(=O)N(C2CCCCC2)C4C(=O)NC2CCCCC2)cc1 (stereo unspecified)	-19.7	0.1	0.0	-4.3	nt	nt
CCCCOc1ccc(-c2nnn(C/C(N)=N/O)n2)cc1	13.1	-1.0	0.4	-32.8	nt	nt
COc1cccc(OC)c1C(=O)N1CCN(Cc2ccc(Br)cc2)CC1	64.2*	-0.4	0.9	4.7	3.5	-1.7
CN1CCN(C2CCN(C(=O)c3ccc(-c4ccccc4)cc3)CC2)CC1	69.0*	0.0	0.2	-4.2	-0.9	0.5
COc1ccc(CN2CCN(Cc3ccc(C(F)(F)F)cc3)CC2)c(OC)c1	67.5*	-0.3	0.0	-0.8	9.6	12.8
CN1CCN(Cc2cc([N+](=O)[O-])c(O)c3ncccc23)CC1	96.9*	1.0	-0.9	2.2	105.3*	100.6*
CCC(C)NCCOCCOc1ccc(Cl)c(Cl)c1 (stereo unspecified)	66.5*	1.4	-0.1	-5.8	-2.7	-4.9
CCOC(=O)c1ccc(NC(=O)CSc2ccc(F)cc2)cc1	53.9*	-0.5	0.1	-2.8	4.1	12.4
Clc1ccc(-c2[nH]c(-c3cccc4ccccc34)nc2-c2ccccc2)cc1	-0.7	0.5	0.0	-1.9	nt	nt
O=C(CN1CCCCC1)NC(c1ccccc1)c1ccccc1	53.4*	-0.9	-0.2	-5.8	13.4	7.0
CSc1ccccc1NC(=O)NC1CC(=O)N(c2cccc(F)c2)C1 (stereo unspecified)	5.0	-0.9	-0.1	-2.9	nt	nt
CC1CCC(N2CCN(Cc3cccnc3)CC2)CC1 (stereo unspecified)	83.9*	0.1	-0.1	6.5	-5.4	15.4
CCN(CC(=O)Nc1ccccc1C(F)(F)F)CC(=O)NC1CCCc2ccccc21 (stereo unspecified)	81.3*	-0.5	-0.4	-5.7	0.9	3.1
CCCCNCCOc1ccccc1F	64.5*	-1.0	-0.2	2.8	-3.8	-6.8
COc1ccc(C(=O)NNC(=O)COc2ccccc2C#N)cc1	-2.6	-1.0	0.0	-12.3	nt	nt
COc1ccc(CN2CCN(C(=O)c3cccc(Cl)c3)CC2)c(OC)c1	54.1*	0.6	0.0	1.2	5.5	16.3
Cn1c(-c2ccc(F)cc2)cnc1NCc1ccccc1	59.4*	-1.5	0.5	1.3	-9.4	-3.0
COCCCNC(=S)NNC(=O)c1ccccn1	114.0*	1.4	-1.5	11.7	113.5*	100.3*
CCOC(=O)c1ccc(NC(=S)NNC(=O)c2ccccn2)cc1	116.3*	-0.3	-0.6	6.2	113.6*	100.2*
CCCCCC(=O)Nc1nnc(CSCc2ccccc2)s1	2.5	-0.9	-0.1	13.3	nt	nt
